Source: PubChem BioAssay
HEK cytotox – cytotoxic compounds in HEK 293 cells. HEK 293 viability, ATP luminescence (CellTiter-Glo), 48-72 h. Potency, µM (highest dose often 115 µM), for the others: at the top dose activity change, negative = cytotoxicity, most hits filed as inhibitors. 94,000 tested, 6.6% active; also: % is scaled to controls: 0 for no effect and ±100 for the full control effect; nearly all actives have a fitted effect of over 60% in size
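qHTS cytotoxicity; HEK 293, 250 cells/well; compound pinned; 48 or 72 hr, 37 degree Celsius, 5% CO2, 95% humidity; CellTiter-Glo, 10 min RT; luminescence (ATP).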
NPR1 antag – human Npr1 receptor antagonism; HEK293 hNpr1 GloSensor cGMP, ANP-stimulated luminescence; Potency, µM (top dose mostly 46.3 µM), inactives show at the top dose activity change, negative = inhibition, most hits filed as inhibitors; 76,000 tested, 1.6% active; calls by dose curve; also: % is scaled to controls: 0 for no effect and ±100 for the full control effect; nearly all actives have a fitted effect of over 60% in size
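HEK293 cells stably expressing human Npr1 and cGMP GloSensor pGS-40F, loaded 2 h with 2% GloSensor reagent, given compound 30 min at room temperature. Luminescence read before and 20 min after 0.1 nM hNppA.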
3T3 cytotox – cytotoxic compounds in NIH 3T3 cells. 94,000 tested, 4.3% active. NIH 3T3 viability, CellTiter-Glo ATP luminescence, 48-72 h. Potency, µM (top dose mostly 96.7 µM), without a hit: top-dose activity change, negative = cytotoxicity, actives largely listed as inhibitors; also: % is scaled to controls: 0 for no effect and ±100 for the full control effect; nearly all actives have a fitted effect of over 55% in size
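Cells were seeded at 400 per well, treated with pin-transferred compound, and kept 48 or 72 hr at 37 °C before CellTiter-Glo addition and luminescence imaging of cellular ATP.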
FLuc inh-1 – Photinus pyralis luciferase inhibition; purified P. pyralis luciferase, luminescence, biochemical; Potency, µM (series often up to 115 µM), hits mostly inhibitors; 76,000 tested, 2.5% active; also: % is scaled to controls: 0 for no effect and ±100 for the full control effect; nearly all actives have a fitted effect of over 65% in size
Target sequence (P08659 whole entry, looked up): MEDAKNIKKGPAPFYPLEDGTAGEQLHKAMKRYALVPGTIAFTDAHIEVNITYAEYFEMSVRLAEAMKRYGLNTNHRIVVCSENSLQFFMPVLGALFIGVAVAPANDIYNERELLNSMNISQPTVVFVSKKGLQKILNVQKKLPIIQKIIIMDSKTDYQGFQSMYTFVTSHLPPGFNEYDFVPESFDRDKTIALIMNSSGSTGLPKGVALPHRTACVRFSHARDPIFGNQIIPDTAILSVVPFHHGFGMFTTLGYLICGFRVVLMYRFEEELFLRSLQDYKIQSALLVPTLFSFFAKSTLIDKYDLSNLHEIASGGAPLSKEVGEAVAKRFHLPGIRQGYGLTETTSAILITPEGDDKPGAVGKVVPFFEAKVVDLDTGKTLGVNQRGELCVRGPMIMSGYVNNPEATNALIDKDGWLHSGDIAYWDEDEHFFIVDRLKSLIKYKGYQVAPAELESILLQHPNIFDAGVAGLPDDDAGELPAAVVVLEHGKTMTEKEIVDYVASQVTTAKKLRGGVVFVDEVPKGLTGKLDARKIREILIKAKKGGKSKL
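Luminescence read by CCD imager after adding enzyme (10nM final) to wells holding compound, titrated in qHTS. Substrates 10uM each D-luciferin and ATP; buffer 50mM Tris acetate pH 7.5, 10mM Mg acetate, Tween-20, BSA.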
FLuc SDR no ATP – binders stabilizing firefly luciferase, without ATP | Purified FLuc-C-HiBiT, Nano-Glo HiBiT luminescence, no ATP | AID 1963318 | Potency, µM (top dose mostly 32.7 µM), without a hit: top-dose activation (signal gain), hits mostly activators | shares compounds with FLuc inh-1 | 1,300 tested, 7.8% active; also: nearly all actives have a fitted effect of over 55% in size
FLuc SDR ATP – stabilizes firefly luciferase with ATP present. Potency, µM (doses to about 32.7 µM), inactives show top-dose activation (gain of signal), usual class: activators. AID 1963319. shares compounds with FLuc inh-1. 1,300 tested, 8.7% active. purified FLuc-C-HiBiT + ATP, HiBiT complementation luminescence;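 also: signal reports ligand binding via conformational change of the enzyme rather than luciferase catalysis; % of control where 0% means no effect; nearly all actives have a fitted effect of over 55% in size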
FLuc inh-2 – firefly luciferase enzyme inhibition | shares compounds with FLuc inh-1 | purified FLuc-C-HiBiT enzyme, luciferin luminescence | Potency, µM (titrated, usually from 32.7 µM), inactives show top-dose activity change, negative = inhibition, actives largely listed as inhibitors | 1,300 tested, 42% active | AID 1963320; also: % is scaled to controls: 0 for no effect and ±100 for the full control effect; nearly all actives have a fitted effect of over 70% in size
The depositor's hits bear a star; i = inactive; ? = inconclusive; / = not tested or not shown; [ ] = dose if it differs, or a comment. This is a sample that favours compounds with a hit; in the whole collection about 11% have one here. Unless noted, calls follow the shape of the dose curve; as a rule, active = well fitted curve in the direction sought with a large enough effect; inconclusive = small, poorly fitted or top-dose-only effect, or another doubt; inactive = no such curve, though single readings can be large; an effect the other way counts as inactive or inconclusive. Potency is read from the fitted curve at half-maximal effect.

SMILES	HEK cytotox	NPR1 antag	3T3 cytotox	FLuc inh-1	FLuc SDR no ATP	FLuc SDR ATP	FLuc inh-2
COc1ccc(-c2ccccc2C(=O)NCc2ccccn2)nn1	i	/	-7.4%[138 µM]	/	/	/	/
CCCCn1c(=O)c(C(=O)N2CCN(C(=O)c3ccccc3F)CC2)nc2cccnc21	-6.6%	/	?	/	/	/	/
CC(=O)Nc1cccc(-c2cc3c(cn2)CN(Cc2ccccc2)CCN3)c1	?	2.4%[70.6 µM]	?	14.1µM*	19.8%[49.3 µM]	16.7%[49.3 µM]	?
CC(C)CN1C(=O)c2cccn2CC1C(=O)N1CCN(c2ncccn2)CC1 (stereo not drawn)	2.3%	4.6%	4.0%	i	/	/	/
O=C(c1ccccc1)N1CCN(C(=O)c2nc3cccnc3n(CCc3ccccc3)c2=O)CC1	-20.5%	/	-12.7%	/	/	/	/
O=C(Nc1ccc([C@H]2OCC(=O)N(C3CCOCC3)[C@@H]2CO)cc1)c1ccc(C(F)(F)F)cc1	-5.0%	-0.2%	-17.9%	10µM*	?	14.6%	?
Cc1ccc([S+](=O)([O-])N2CCc3nc(C(C)C)nc(-c4ccc(O)cc4)c3C2)cc1	?	/	-23.7%	/	/	/	/
COc1ccc(C(=O)N[C@@H]2CCC[C@@H]2C(=O)NCc2cc(OC)cc(OC)c2)cc1	i	-0.5%	1.0%	i	/	/	/
COc1cc(OC)c(NC(=O)Cn2c(SCc3ccccc3F)nc3cccnc32)cc1Cl	/	/	/	/	18.4%	12.4%	-8.2%
Cc1ccc(NC(=O)N2CCC(CCNC(=O)C3CC3)CC2)cc1F	-11.7%	-13.9%	-16.9%	11.2µM*	?	?	?
O=[S+]1([O-])NCC2(CCN(Cc3ccc(F)cc3)CC2)Nc2ccccc21	?	7.5%	?	i	/	/	/
COc1ccc(C(=O)NC2CCN(c3cc(-c4ccc(Cl)cc4)[nH]n3)C2)cc1OC (stereo not drawn)	?	-14.9%	?	i	/	/	/
Cc1ccc2oc(C(=O)Nc3cccc(-c4nc5ccccc5s4)c3)c(C)c2c1	/	/	/	/	16.5%	?	?
O=C(c1ccc(C(F)(F)F)cc1)N1CCCC(C(=O)N2CCC(c3nc4ncccc4[nH]3)CC2)C1 (stereo not drawn)	-7.4%	/	-7.3%	/	/	/	/
COc1cccc(-c2ncc3c(n2)OCCN(Cc2ccccc2)C3=O)c1	?	?	?	2.82µM*	23.6%[49.3 µM]	?	?
O=C(NCCn1ccn2nc(-c3ccc(F)cc3)cc2c1=O)c1ccsc1	?	-6.0%	-11.3%	i	/	/	/
Cc1ccc(CN2CCC(N3C(=O)c4c(c(C)nn4-c4ccccc4)C3C3CC3)CC2)cc1 (stereo not drawn)	i	/	-4.2%	/	/	/	/
COc1ccc(-c2cn3c(n2)CO[C@@H](CNCc2nccn2C)C3)cc1	-7.4%[172 µM]	7.1%[70.6 µM]	-7.6%[174 µM]	?	/	/	/
CC(C)CCN1CCC(C2CCN(Cc3cccnc3)CC2)C1 (stereo not drawn)	-19.3%	-4.0%	?	i	/	/	/
Cc1cccc(-n2ncc3c(N4CCCCCC4)ncnc32)c1	/	/	/	/	4.95µM*	?	0.881µM*
COCCNC(=O)c1nc2cccnc2n(CCOC)c1=O	1.4%[172 µM]	/	-7.3%[138 µM]	/	/	/	/
CC(=O)N[C@@H]1C=C[C@@H](c2c(C)nn(-c3ccc(C(C)(C)C)cc3)c2C)C1	?	?	50.1µM*	14.1µM*	17.2%[49.3 µM]	18.0%[49.3 µM]	?
CC1(c2cccnc2)N(CCOc2ccccc2)C(=O)OC12CCN(C(=O)CN1CCOCC1)CC2 (stereo not drawn)	-2.3%	5.2%	?	i	/	/	/
CC1(C)[C@H](Cc2cc(CO)on2)C[C@@H]1NC(=O)c1cccnc1	1.7%[172 µM]	5.0%[70.6 µM]	-1.5%[174 µM]	i	/	/	/
Cn1ccnc1CN1CCN(c2nccc(-c3ccccn3)n2)CC1	4.4%	5.7%	-3.7%	i	/	/	/
